# Source: PubChem (National Center for Advancing Translational Sciences (NCATS))
# FLuc counter: counter-screen for miR-21 project: firefly luciferase inhibitors or activators. 360,000 tested, 6.9% active. AID 588342. P08659. Potency, µM (top dose mostly 57.5 µM), for the others: top-dose activity change, negative = inhibition, hits mostly inhibitors. purified FLuc, Km substrates, luminescence inhibition;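 further: plate controls were vehicle for no effect and reference inhibitor for full effect; nearly all actives have a fitted effect of over 55% in size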
# Target sequence (P08659 whole entry, looked up): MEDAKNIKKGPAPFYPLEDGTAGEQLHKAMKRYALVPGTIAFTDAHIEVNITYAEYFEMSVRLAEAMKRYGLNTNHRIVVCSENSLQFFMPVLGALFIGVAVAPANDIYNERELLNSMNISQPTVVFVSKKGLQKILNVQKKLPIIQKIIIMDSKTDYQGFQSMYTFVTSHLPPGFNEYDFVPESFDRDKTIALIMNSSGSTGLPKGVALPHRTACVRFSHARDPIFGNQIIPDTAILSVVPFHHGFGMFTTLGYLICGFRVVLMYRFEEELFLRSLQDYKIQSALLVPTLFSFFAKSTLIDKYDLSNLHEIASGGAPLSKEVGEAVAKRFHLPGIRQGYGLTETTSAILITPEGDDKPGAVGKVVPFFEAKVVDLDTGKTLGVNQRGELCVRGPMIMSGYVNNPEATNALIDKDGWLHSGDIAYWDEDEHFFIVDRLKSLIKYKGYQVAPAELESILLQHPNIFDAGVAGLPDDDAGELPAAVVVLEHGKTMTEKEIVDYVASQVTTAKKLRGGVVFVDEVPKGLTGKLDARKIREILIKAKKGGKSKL
#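 Purified P. pyralis luciferase, 10 nM final, with Km-level 10 uM D-luciferin and 10 uM ATP in 50 mM Tris acetate pH 7.5, 10 mM Mg acetate, 0.01% Tween-20, 0.05% BSA; 6-point qHTS titration about 60 µM downward; luminescence read.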
# Rab9 promoter act: Rab9 promoter activation; Huh7 Rab9 promoter-luciferase reporter, luminescence, 24 h; Potency, µM (series often up to 9.22 µM), for the others: at the highest dose activation, negative = inhibition, most hits filed as activators; 320,000 tested, 2.8% active; further: % of control where 0% means no effect; nearly all actives have a fitted effect of over 60% in size
#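 Huh7 cells stably carrying a Rab9 promoter-luciferase reporter, 1500 cells per well in OP-MEM I with 10% FBS, treated with compound 24 hours at 37C. Luciferase activity read by luminescence after 10 minutes with Amplite reagent.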
# NPC1 prom act: NPC1 promoter activation; Huh7 NPC1 promoter luciferase reporter, 24 h; Potency, µM (series often up to 9.22 µM), without a hit: top-dose activation, actives largely listed as activators; 320,000 tested, 2.4% active; AID 485313; further: % of control where 0% means no effect; nearly all actives have a fitted effect of over 60% in size
#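 Stable NPC1-promoter luciferase Huh7 line; cpd (DMSO) 24 h, 37 °C, 5% CO2; Amplite luciferase reagent 10 min RT; luminescence readout. qHTS format.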
# ELG1 genotox: induces genotoxicity in HEK293T cells with luciferase-tagged ELG1; AID 504466; 330,000 tested, 1.3% active; Potency, µM (highest dose often 46 µM), for the others: top-dose activity change, positive = activation, hits mostly activators; HEK293T ELG1-luciferase reporter, luminescence, 16 h; further: % of control where 0% means no effect; nearly all actives have a fitted effect of over 60% in size
#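 Genotoxic stress is detected as increased luminescence from luciferase-tagged ELG1 in HEK293T cells, measured with ONE-Glo after a 16 hr treatment at 37 °C.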
# KinaseGlo FLuc: Kinase-Glo luciferase inhibition (counter-screen) | Q27757 | Kinase-Glo luciferase, ATP luminescence, 8 min | Potency, µM (series often up to 38.3 µM), inactives show at the top dose activity change, negative = inhibition, actives largely listed as inhibitors | 200,000 tested, 0.28% active | AID 1379; further: on the % scale 0 is the no-effect control and ±100 the full control effect; nearly all actives have a fitted effect of over 60% in size
#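 Kinase-Glo luciferase light output from ATP and luciferin was measured with 10 uM ATP, within the enzyme's linear range. Buffer: 50 mM imidazole pH 7.2, 50 mM KCl, 7 mM MgCl2, 0.01% Tween 20, 0.05% BSA; luminescence read after 8 min at ambient temperature.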
# SMN2 splice up: SMN2 splice variant enhancement; HEK293 SMN2-luciferase splicing reporter, luminescence, 30-36 h; Potency, µM (series often up to 46.1 µM), without a hit: at the top dose activity change, positive = activation, hits mostly activators; 210,000 tested, 2.8% active; AID 1458; further: % of control where 0% means no effect; nearly all actives have a fitted effect of over 55% in size
#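 qHTS luciferase splicing reporter: luminescence rises when SMN2 exon 7 is included in transfected HEK293 cells. Compound exposure lasted 30-36 h at 37C, with 4.5 mM final sodium butyrate as control, followed by a ONE-Glo read.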
# The depositor's hits bear a star; ? = inconclusive; . = not tested or not shown; [ ] = dose if it differs, or a comment. Hits are enriched below; roughly 7.5% of the tested compounds scored in any of these assays. The call rests on the fitted dose curve; in most records, active means well fitted curve in the direction sought with a large enough effect; inconclusive means small, poorly fitted or top-dose-only effect, or another doubt; inactive means no such curve, though single readings can be large; an effect the other way counts as inactive or inconclusive. Potency means the concentration at half of the fitted maximal effect.
SMILES,FLuc counter,Rab9 promoter act,NPC1 prom act,ELG1 genotox,KinaseGlo FLuc,SMN2 splice up
CCCn1nnc(NC(=O)c2cccc(OCC)c2)n1,17µM*,?,?,18µM*,-3%,18µM*
CC1CCC2(CC1)NC(=O)N(CC(=O)Nc1ccc3c(c1)OCCO3)C2=O (stereo unspecified),27µM*,3.5µM*,?,?,3%,?
COc1cc(C(=O)n2nc(-c3ccco3)nc2NCc2ccc(Cl)cc2)cc(OC)c1OC,-2%,.,.,.,.,8%
Clc1ccc(OCc2nc(-c3ccccn3)no2)c(Br)c1,0.21µM*,0.45µM*,0.35µM*,0.82µM*,-11%,0.56µM*
COc1ccc(-c2cc(C(=O)NCc3ccco3)c3ccccc3n2)cc1,6.7µM*,11%,0%,0%,.,.
C/C(=C\C(=O)c1ccccc1)NCc1ccc(F)cc1,19µM*,20%,7%,0%,-3%,-6%
CCCCOC(=O)c1ccc(Nc2ccc([N+](=O)[O-])cn2)cc1,2%,-1%,4%,-2%,-4%,12%[1.84 µM]
COc1ccc(Cl)cc1NC(=O)NCc1cccnc1,15µM*,1%,-7%,0%,.,.
Cc1ccc(/C=N/NC(=O)c2cccs2)cc1[N+](=O)[O-],7.6µM*,?,?,9%,-2%,?
COc1cccc(CC2(CO)CCCN(Cc3cc4ccccc4[nH]3)C2)c1 (stereo unspecified),1%,7%,0%,-2%,.,.
CCCCn1c(N)c(N(CCOC)C(=O)c2cc(-c3ccccc3Cl)nc3ccccc23)c(=O)[nH]c1=O,-1%,-2%,-6%,1%,.,.
O=C(NC1CCCC1)c1cc(-c2ccc(Cl)cc2Cl)on1,0.85µM*,3.5µM*,1µM*,1.3µM*,.,.
Cn1c(NCCCO)nc2c1c(=O)n(Cc1cccc(F)c1)c(=O)n2C,4%,.,.,.,.,12%
CCCCN(CC)CCCNC(=O)C1CCN(c2ncnc3c2sc2cccc(F)c23)CC1,2%,0%,-5%,9%,-3%,-61%
Cc1ccccc1NC(=O)Cn1nnc(-c2ccc(N3CCOCC3)cc2)n1,?,25%,-3%,19%,-1%,23%
COc1ccccc1/C=C/C(=O)NC(=S)Nc1ccccn1,11µM*,14%,?,23µM*,.,.
O=C(N/N=C/c1cc([N+](=O)[O-])ccc1O)C12CC3CC(CC(C3)C1)C2,?,-6%,1%,5%,3%,-93%
O=C(Nc1ccc2c(c1)OCO2)C(c1ccc(Cl)cc1)N1CCC2(CC1)OCCO2 (stereo unspecified),-1%,18%,-5%,1%,-1%,-4%
COc1ccccc1C(=O)NCCC(=O)Nc1ccncc1,-5%,-1%,-4%,1%,.,.
COc1ccc(NC(=O)CCCN2C(=O)CN(C)C2=O)cc1Cl,0%,-1%,1%,5%,.,.
COc1cc(/C=C/c2[nH]c(=O)[nH]c(=O)c2[N+](=O)[O-])cc(OC)c1O,?,-3%,-7%,-1%,.,.
COc1ccc(OCCSc2nc(N)cc(N)n2)cc1,21µM*,4µM*,4µM*,0.73µM*,-8%,-7%
Cc1ccc(C(=O)N/N=C/c2ccoc2)cc1C,27µM*,?,?,?,.,.
Cc1cccc(NC(=O)c2cccc(C(=O)Nc3cccc(C)n3)c2)n1,-19%,1%,2%,1%,.,.
CC(=O)c1ccc(NC(=O)Cn2cc(S(=O)(=O)Cc3ccccc3Cl)c3ccccc32)cc1,-18%,.,.,.,.,.
SMILES,FLuc counter,Rab9 promoter act,NPC1 prom act,ELG1 genotox,KinaseGlo FLuc,SMN2 splice up
COCCN(C(=O)c1cc(S(=O)(=O)N2CCCCC2)ccc1Cl)c1c(N)n(CC(C)C)c(=O)[nH]c1=O,-1%,-1%,2%,2%,.,.
Cc1c(/C=N/Nc2ccc(F)cc2)c(O)n(C)c(=O)c1C#N,24µM*,-7%,2%,4%,1%,.
O=c1oc2ccccc2cc1-c1nc2ccccc2o1,3µM*,2.8µM*,3.5µM*,?,?,?
COc1ccc(-c2csc(-c3cccnc3)n2)cc1C,7.6µM*,2.8µM*,?,?,-2%,.
Cn1c(NCc2ccc(Cl)cc2)nc2ccccc21,9.5µM*,3.5µM*,2.5µM*,?,-2%,11µM*
O=C(CSc1nnc(NC(=O)c2c(F)cccc2F)s1)NC1CC1,-6%,-2%,-2%,6%,.,.
C=C(C)C(=O)Nc1cccc(C2=NOC3(C2)C[C@H](C(N)=O)N(C(=O)COc2ccc(Cl)cc2)C3)c1 (stereo partly specified),-1%,-3%,-4%,-4%,.,.
N#C/C(=C\c1ccc(O)c(O)c1)C(=O)Nc1ccccc1,?,-21%[46.1 µM],23%[46.1 µM],?,-4%,22µM*
Nc1nc(Nc2ccc(Cl)cc2)nc(NCCO)c1[N+](=O)[O-],-18%,-2%,?,10%,.,.
CC(C)c1ccc(/C=N/NC(=O)c2nnn(-c3nonc3N)c2CN(C)C2CCCCC2)cc1,-3%,-1%,-6%,3%,.,.
COc1ccc(N2CCN(C(=O)CCc3ccc(S(=O)(=O)NC(C)(C)C)cc3)CC2)cc1,-2%,-13%,0%,-1%,.,.
CCN(c1ccc(OC)cc1)S(=O)(=O)N1CCCC(C(=O)NCc2cccc(C)c2)C1 (stereo unspecified),-3%,-4%,-1%,-2%,.,.
O=C(Nc1nnc(-c2cccs2)s1)C1CC1,-4%,5µM*,30%,?,-1%,?
CCN(CC)CCOC(=O)c1ccc(NC(=O)Cn2ncc3c2-c2cc(C)ccc2OC3)cc1,4%,.,.,.,.,-1%
COc1ccc(-c2ccc(SCC(=O)NC3CCCCC3)nn2)cc1,1.7µM*,2.2µM*,?,?,.,.
CC(CCn1cccn1)NC(=O)c1cc(COc2ccc(F)cc2F)on1 (stereo unspecified),-4%,-2%,-3%,0%,-4%,.
O=C(O)c1ccc(NC(=O)c2cn(-c3ccccc3)nc2-c2cccc(Cl)c2)cc1,3.8µM*,-1%,-6%,-1%,.,.
Cc1cccc(NC(=O)c2ccc(C(=O)c3ccccc3)cc2)n1,9.5µM*,?,?,21µM*,.,.
Cc1nn(CC(=O)N2CCN(c3ccc(Cl)cc3)CC2)c(=O)c2cccn12,0%,2%,1%,-3%,.,.
COc1cccc(CNC(=O)C2CCCN(c3nn4cc(-c5ccc(C)cc5)nc4s3)C2)c1 (stereo unspecified),7.6µM*,.,.,.,.,.
O=C(NC(=S)Nc1ccccn1)c1cncc(Br)c1,15µM*,?,?,11%,-2%,-25%
Cc1cc(C(=O)Nc2sc3c(c2C#N)CCC3)no1,5.4µM*,29%,-3%,6.5µM*,-2%,?
CCCCCn1c(CN2CCN(c3ccc(OC)cc3)CC2)nc2c1c(=O)[nH]c(=O)n2C,12%,.,.,.,.,2%
CCCOc1ccc(/C=N/Nc2cccc([N+](=O)[O-])c2)c(O)c1,?,?,?,?,-2%,?
O=C(Nc1ccc(Cl)c(C(F)(F)F)c1)c1nc2ccccc2nc1N1CCCCC1,-2%,.,.,.,.,.
Cc1ccc(-c2nn(-c3cccc(F)c3)cc2CNCc2cccnc2)o1,19µM*,1%,-1%,-6%,3%,.
